{
  "source": "PubChem BioAssay (EPA / NIEHS)",
  "note": "Where “and” joins values, the source holds several entries; their conditions need not be identical. Equal entries are not always repeated. Some structures have more than one record in an assay (separate samples or runs), and their calls can disagree. Calls of active or inactive are those of the source. Rule for the calls: active = hit-call score of the fitted dose curve at least 0.9, where 1 is the maximum; inactive = score below 0.9.",
  "data": [
    {"read-out": "Tissue plasminogen activator (tPA), PLAT (gene 5327)", "test": "BSK_BF4T_tPA: BioMAP Diversity Plus: BF4T Assay for Tissue plasminogen activator (tPA) Biomarker Activity (AID 2284272)", "details": "primary human bronchial epithelial cells with fibroblasts", "procedure": "BSK_BF4T is a cell-based, multiplexed-readout assay that uses bronchial epithelial cells and dermal fibroblasts, a human vascular primary cell, with measurements taken at 24 hours after chemical dosing in a microplate: 96-well plate.BSK_BF4T_tPA is an assay component measured in the BSK_BF4T assay. It measures tPA antibody related to regulation of gene expression using ELISA technology.Data from the assay component BSK_BF4T_tPA was analyzed at the endpoint, BSK_BF4T_tPA, in the positive analysis fitting direction relative to DMSO as the negative control and baseline of activity. Using a type of binding reporter, gain or loss-of-signal activity can be used to understand protein changes. To generalize the intended target to other relatable targets, this assay endpoint is annotated to the 'protease' intended target family, where the subfamily is 'serine protease'.\nThe levels of cell surface (or secreted, indicated by the prefix \"s\") biomarker endpoints were measured by ELISA. Overt cytotoxicity to cells in confluent adherent cultures (all systems other than the BT system) was assessed by measuring total protein levels using sulforhodamine B (SRB) staining in parallel cultures at the time of biomarker measurements, indicated as SRB endpoints. For proliferation assays for adherent cell types, individual cell types are cultured at sub-confluence and relative cell numbers quantified by SRB staining at time points optimized for each system (48 h: 3C and CASM3C systems; 72 h: BT and HDF3CGF systems; 96 h: SAg system). SRB was performed by staining cells with 0.1% SRB after fixation with 10% TCA and reading wells at 560 nm.Viability and proliferation of PBMC (T cells) was quantified by Alamar Blue reduction for the SAg and BT systems. For PBMC viability (referred to as PBMC Cytotoxicity within the assay endpoint names), cells were plated (75,000/well in a 96-well plate) and then chemical samples added for 1 h before addition of activators, SEB and TSST-1 (20 ng/mL final concentration each). Cells were incubated for 90 h. Then, Alamar Blue (20 uL/well) (Invitrogen, Cat DAL1100) was added for 6 h, and the plates were read with a fluorescence microplate reader at 546/580 nm (excitation/emission). For PBMC proliferation, cells were plated and activated as above but incubated for only 16 h prior to addition of Alamar Blue. Plates were read after 6 h.", "values": [
      {"smiles": "OCC(F)(F)C(F)(F)C(F)(F)C(F)(F)C(F)(F)C(F)(F)C(F)(F)C(F)(F)C(F)(F)C(F)(F)C(F)(F)F", "outcome": "inactive"},
      {"smiles": "O=P(O)(O)CCC(F)(F)C(F)(F)C(F)(F)C(F)(F)C(F)(F)C(F)(F)C(F)(F)C(F)(F)F", "AC50": "19.2 µM (active)", "outcome": "inactive"},
      {"smiles": "O=P(O)(O)CCC(F)(F)C(F)(F)C(F)(F)C(F)(F)C(F)(F)C(F)(F)F", "outcome": "inactive", "AC50": "14.6 µM (active)"},
      {"smiles": "CN(CCO)S(=O)(=O)C(F)(F)C(F)(F)C(F)(F)C(F)(F)C(F)(F)C(F)(F)C(F)(F)C(F)(F)F", "outcome": "inactive"},
      {"smiles": "CN(Cc1cnc2nc(N)nc(N)c2n1)c1ccc(C(=O)N[C@@H](CCC(=O)O)C(=O)O)cc1", "outcome": "inactive"},
      {"smiles": "O=S(=O)(O)C(F)(F)C(F)(F)C(F)(F)C(F)(F)C(F)(F)C(F)(F)C(F)(F)C(F)(F)C(F)(F)C(F)(F)F", "AC50": "2.39 µM (active)", "outcome": "inactive"},
      {"smiles": "C=CC(=O)OCCC(F)(F)C(F)(F)C(F)(F)C(F)(F)C(F)(F)C(F)(F)C(F)(F)C(F)(F)F", "outcome": "inactive"},
      {"smiles": "O=C(O)C(F)(F)OC(F)(F)C(F)(F)OC(F)(F)C(F)(F)OC(F)(F)C(F)(F)C(F)(F)C(F)(F)F", "AC50": "8.23 µM (active) and 8.02 µM (active)"},
      {"smiles": "O=C(O)CCC(F)(F)C(F)(F)C(F)(F)C(F)(F)C(F)(F)F", "outcome": "inactive"},
      {"smiles": "O=C(CC(=O)C(F)(F)C(F)(F)C(F)(F)F)c1cccs1", "AC50": "30 µM (active)"},
      {"smiles": "O=C(O)CCC(F)(F)C(F)(F)C(F)(F)C(F)(F)C(F)(F)C(F)(F)F", "outcome": "inactive"}
    ]}
  ]
}
